Among the data in PubChem BioAssay (Tox21) are Potency and outcome values, retold here.

A number with no mark means an inactive call. Records with an inconclusive call do not appear. Calls of active or inactive are those of the source. Unless noted, calls follow the shape of the full dose curve.

Assay [1] can be described thus: Nuclear factor erythroid 2-related factor 2/antioxidant responsive element (Nrf2/ARE) small molecule agonists: qHTS cell viability counter screen in human keratinocytes (AID 1919968; active = well fitted curve in the direction sought with a large enough effect in the repeat runs; an effect the other way counts as inactive or inconclusive; also: nearly all actives have a fitted effect of over 55% in size; also: potency is read from the fitted curve at half-maximal effect). The procedure, abridged:
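CellTiter-Fluor fluorescence, read 1 h after reagent, gave viability in the same wells as the ARE-luciferase assay. KeratinoSens cells (1,500/well) had 23 h compound exposure at 37 C/5% CO2 following 5 h plating.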
A general note: In qHTS, concentration-response curves come from the screen itself.

Assay [2] is described as follows: Nuclear factor erythroid 2-related factor 2/antioxidant responsive element (Nrf2/ARE) small molecule agonists: luciferase reporter gene qHTS assay in human keratinocytes (AID 1919969). Also: nearly all actives have a fitted effect of over 35% in size. Also: potency is read from the fitted curve at half-maximal effect. On the technique in general: A reporter such as luciferase makes a cellular process visible.
Assay [3] has as its target Gonadotropin-releasing hormone receptor (Homo sapiens) (UniProt P30968). Kind of assay: Human gonadotropin-releasing hormone receptor (GnRHR) small molecule agonists, calcium flux assay in GnRHR-HEK293 cells (AID 1920063). Also: nearly all actives have a fitted effect of over 35% in size. The procedure, abridged:
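Agonist mode: compounds at 15 concentrations, in triplicate, went onto calcium dye-loaded GnRHR-HEK293 cells. Intracellular calcium was then followed as 480/540 nm fluorescence at 1 s intervals over 3 min.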
(In general: A change in cytosolic calcium serves as a functional read-out for many receptors and channels.)

Assay [4] has as its target KiSS-1 receptor (Homo sapiens) (UniProt Q969F8). Briefly: Human kisspeptin (KISS1R) small molecule agonists, calcium flux assay in KISS1R-HEK293 cells (AID 1920064; active = well fitted curve in the direction sought with a large enough effect in the repeat runs; an effect the other way counts as inactive or inconclusive). The procedure, abridged:
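Agonist mode: intracellular calcium rise tracked at 1 s intervals over 3 min (480/540 nm) immediately after compound addition to dye-loaded KISS1R-HEK293 stable cells. Each compound tested at 15 concentrations in triplicate.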

The nature of assay [5]: G protein-coupled receptor (GPCR) small molecule agonists, calcium flux assay: HEK293 wild type cell line counter screen (AID 1920065). In a few lines: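 Calcium flux counter screen: compound added in agonist mode at 15 concentrations in triplicate to dye-loaded parental HEK293 cells. Fluorescence (480/540) read kinetically for 3 min; ATP served as positive control.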
The nature of assay [6]: p53 small molecule agonists, cell-based qHTS assay with human liver microsomes (AID 1963577).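 Also: p53 response element beta-lactamase reporter cells with liver microsomes plus NADPH.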 In a few lines: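 Metabolically competent format: test substances, human liver microsomes and NADPH (both 0.5 mg/mL final) incubated with p53RE-bla cells 16 h at 37 C. Beta-lactamase reporter signal then quantified by fluorescence.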
A short description of assay [7]: p53 small molecule agonists, cell-based qHTS assay with rat liver microsomes (AID 1963578). In a few lines:
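Each plate received p53RE-bla cells, then compound, then rat liver microsomes and NADPH (both 0.5 mg/mL final). Plates were held 16 h at 37 C, and beta-lactamase activity was detected with LiveBLAzer over 2 h.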

Assay [8] is described as follows: p53 small molecule agonists, cell-based qHTS assay with human liver microsomes: qHTS cell viability counter screen (AID 1963579). Also: nearly all actives have a fitted effect of over 45% in size. In a few lines:
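Tox21 library compounds, delivered from DMSO stocks, were tested on p53RE-bla cells together with 0.5 mg/mL human liver microsomes and 0.5 mg/mL NADPH (final) over 16 h at 37 C; CellTiter-Glo luminescence served as the cytotoxicity measure.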

The nature of assay [9]: p53 small molecule agonists, cell-based qHTS assay with rat liver microsomes: qHTS cell viability counter screen (AID 1963580). Also: nearly all actives have a fitted effect of over 45% in size. In a few lines:
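Counter screen for cytotoxicity under metabolic activation: rat liver microsomes and NADPH, 0.5 mg/mL final each, added with compounds to p53RE-bla HCT-116 cells; 16 h at 37 C, then ATP luminescence read.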

A short description of assay [10]: p53 small molecule agonists, cell-based qHTS assay: qHTS cell viability counter screen (AID 1963581). Also: nearly all actives have a fitted effect of over 45% in size. In a few lines:
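Counter screen read by CellTiter-Glo luminescence (ATP content, 30 min at room temperature), run in the same wells as the beta-lactamase reporter read. HCT-116 p53RE-bla cells saw compounds for 16 h at 37 C.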

Assay [11] in a line: p53 small molecule agonists, cell-based qHTS assay (AID 1963582; active = well fitted activation curve with a large enough effect in the signal ratio in the repeat runs, not every such curve was filed as active; the % refers to the signal ratio). The procedure, abridged:
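Read-out is beta-lactamase FRET fluorescence after 2 h at room temperature with LiveBLAzer B/G substrate. p53 response element-bla cells were treated 16 h at 37 C with compounds in DMSO, added 5 h after seeding.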

Assay [12] addresses Muscarinic acetylcholine receptor M1 (Homo sapiens) (UniProt P11229). Kind of assay: Cholinergic receptor muscarinic 1 (CHRM1) small molecule antagonists, cell-based qHTS assay (AID 1963588). Also: nearly all actives have a fitted effect of over 40% in size. Also: potency is read from the fitted curve at half-maximal effect. The procedure, abridged:
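Compounds were tested at 15 concentrations in three independent runs. Dye-loaded CHRM1-CHO cells were exposed 5 min at room temperature before stimulation by acetylcholine added at 50nM. Intracellular calcium was read kinetically on FDSS for 3 min.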

A short description of assay [13]: cAMP Responsive Elements (CRE) small molecule agonists, cell-based qHTS assay (AID 1963590). In a few lines: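 Agonist mode: compound added to CRE-bla HEK 293T cells (2,000/well, 18 h after plating) for 3 h at 37 C/5% CO2. Reporter activity detected via FRET beta-lactamase substrate, 2 h room-temperature loading.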
Assay [14] can be described thus: cAMP Responsive Elements (CRE) small molecule antagonists, cell-based qHTS assay (AID 1963591; active = well fitted inhibition curve with a large enough effect in the signal ratio in the repeat runs, not every such curve was filed as active; the % refers to the signal ratio). The procedure, abridged: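 Antagonist mode: compounds are added alongside the adenylyl cyclase activator NKH477 (0.25 uM final) to CRE-bla HEK293T cells for 3 h. LiveBLAzer FRET substrate, 2 h at room temperature, reports bla expression.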
The target of assay [15] is Beta-2 adrenergic receptor (Homo sapiens) (UniProt P07550). Kind of assay: Adrenergic beta2 receptor (ADRB2) small molecule antagonists, cell-based qHTS assay (AID 1963592). Also: series mostly up to about 92 µM; nearly all actives have a fitted effect of over 50% in size. The procedure, abridged:
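Assay format: CHO-ADRB2 cells, 18-20hr seeding at 37C/5% CO2, then compound plus 1nM isoproterenol agonist mix for 0.5hr RT. Homogeneous time-resolved fluorescence cAMP detection after 1hr, expressed as 665/615 nm ratio.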

The target of assay [16] is D(2) dopamine receptor (Homo sapiens) (UniProt P14416). Kind of assay: Dopamine D2 receptor (DRD2) small molecule agonists, cell-based qHTS assay (AID 1963594). Also: nearly all actives have a fitted effect of over 35% in size. In a few lines: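 HEK293 cells stably expressing DRD2 were cultured 24 h at 37 C, then given Ro20-1724 (0.1 mM final) and compounds for 10 min at room temperature. NKH477 (200nM) was then added for 30 min. cAMP was read by HTRF.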

Assay [17] has the same target. Kind of assay: Dopamine D2 receptor (DRD2) small molecule antagonists, cell-based qHTS assay (AID 1963595; active = well fitted inhibition curve with a large enough effect in the signal ratio in the repeat runs, with a control signal flat; the % refers to the signal ratio). In a few lines: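 HEK293 cells stably expressing DRD2 were preincubated with 0.1 mM Ro20-1724, then with compound for 10 min at room temperature. Cells were stimulated with 200 nM NKH477 plus 12 nM quinpirole for 30 min, and cAMP was read by HTRF.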
Assay [18] deals with Muscarinic acetylcholine receptor M1 (Homo sapiens) (UniProt P11229). Kind of assay: Cholinergic receptor muscarinic 1 (CHRM1) small molecule agonists, cell-based qHTS assay (AID 1963589). Also: nearly all actives have a fitted effect of over 35% in size. The procedure, abridged: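 Agonist-mode calcium-flux screen: compounds at 15 concentrations, three independent runs, were pin-transferred onto dye-loaded human CHRM1-CHO cells. Fluorescence was then recorded kinetically every second over minutes.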

Assay [19] deals with Beta-2 adrenergic receptor (Homo sapiens) (UniProt P07550). Briefly: Adrenergic beta2 receptor (ADRB2) small molecule agonists, cell-based qHTS assay (AID 1963593).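 Also: CHO cells stably overexpressing human ADRB2.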 In a few lines:
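CHO cells stably over-expressing ADRB2 were plated overnight at 37C, then dosed with compounds plus a stimulation mix containing 100uM IBMX and 25uM Ro-20-1724 for 0.5hr at room temperature. cAMP was measured by HTRF competition, 1hr.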

Chain of D(2) dopamine receptor (Homo sapiens) (P14416 whole entry, looked up): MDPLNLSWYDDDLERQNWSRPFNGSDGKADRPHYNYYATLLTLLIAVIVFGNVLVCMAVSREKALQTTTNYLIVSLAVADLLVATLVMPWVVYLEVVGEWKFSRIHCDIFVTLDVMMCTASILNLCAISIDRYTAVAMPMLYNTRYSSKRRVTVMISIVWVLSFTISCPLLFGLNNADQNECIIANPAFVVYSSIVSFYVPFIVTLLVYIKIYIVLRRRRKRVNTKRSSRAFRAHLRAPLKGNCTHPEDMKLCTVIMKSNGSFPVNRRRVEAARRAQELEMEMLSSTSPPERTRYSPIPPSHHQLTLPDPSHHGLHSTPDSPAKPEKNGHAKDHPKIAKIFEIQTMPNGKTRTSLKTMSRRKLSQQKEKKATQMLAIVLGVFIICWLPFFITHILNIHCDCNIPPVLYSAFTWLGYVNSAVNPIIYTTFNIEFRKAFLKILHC
Chain of Muscarinic acetylcholine receptor M1 (Homo sapiens) (P11229 whole entry, looked up): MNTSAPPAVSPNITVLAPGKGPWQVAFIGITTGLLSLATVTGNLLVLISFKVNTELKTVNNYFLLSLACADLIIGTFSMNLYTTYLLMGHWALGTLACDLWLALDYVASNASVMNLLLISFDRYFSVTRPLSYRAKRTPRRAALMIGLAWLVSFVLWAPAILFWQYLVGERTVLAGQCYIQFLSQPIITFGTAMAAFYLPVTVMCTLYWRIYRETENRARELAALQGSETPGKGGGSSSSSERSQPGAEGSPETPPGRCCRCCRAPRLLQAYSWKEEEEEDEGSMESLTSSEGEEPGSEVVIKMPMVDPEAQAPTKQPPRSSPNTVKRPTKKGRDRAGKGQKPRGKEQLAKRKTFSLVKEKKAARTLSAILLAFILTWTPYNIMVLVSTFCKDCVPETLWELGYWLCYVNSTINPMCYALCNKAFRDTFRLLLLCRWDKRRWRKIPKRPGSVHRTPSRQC
Chain of Gonadotropin-releasing hormone receptor (Homo sapiens) (P30968 whole entry, looked up): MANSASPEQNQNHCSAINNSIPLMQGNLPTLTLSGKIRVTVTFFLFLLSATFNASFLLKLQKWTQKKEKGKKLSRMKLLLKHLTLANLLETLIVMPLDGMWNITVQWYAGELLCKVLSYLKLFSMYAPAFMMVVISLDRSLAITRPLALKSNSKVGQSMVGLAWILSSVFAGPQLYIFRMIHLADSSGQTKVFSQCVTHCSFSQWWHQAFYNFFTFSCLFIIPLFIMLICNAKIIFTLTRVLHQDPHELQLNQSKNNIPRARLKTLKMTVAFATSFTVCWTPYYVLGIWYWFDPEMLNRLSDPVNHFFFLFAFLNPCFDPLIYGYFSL
Chain of KiSS-1 receptor (Homo sapiens) (Q969F8 whole entry, looked up): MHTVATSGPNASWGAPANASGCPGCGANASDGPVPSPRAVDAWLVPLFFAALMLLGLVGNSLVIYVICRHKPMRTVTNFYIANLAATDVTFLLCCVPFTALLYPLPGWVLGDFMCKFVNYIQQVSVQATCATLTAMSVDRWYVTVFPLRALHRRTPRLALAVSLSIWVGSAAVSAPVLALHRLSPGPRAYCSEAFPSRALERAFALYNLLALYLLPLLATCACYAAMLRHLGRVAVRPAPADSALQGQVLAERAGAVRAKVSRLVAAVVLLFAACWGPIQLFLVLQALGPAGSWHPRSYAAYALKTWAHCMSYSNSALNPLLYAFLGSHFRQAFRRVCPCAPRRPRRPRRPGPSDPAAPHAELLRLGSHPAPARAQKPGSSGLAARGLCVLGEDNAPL
Chain of Beta-2 adrenergic receptor (Homo sapiens) (P07550 whole entry, looked up): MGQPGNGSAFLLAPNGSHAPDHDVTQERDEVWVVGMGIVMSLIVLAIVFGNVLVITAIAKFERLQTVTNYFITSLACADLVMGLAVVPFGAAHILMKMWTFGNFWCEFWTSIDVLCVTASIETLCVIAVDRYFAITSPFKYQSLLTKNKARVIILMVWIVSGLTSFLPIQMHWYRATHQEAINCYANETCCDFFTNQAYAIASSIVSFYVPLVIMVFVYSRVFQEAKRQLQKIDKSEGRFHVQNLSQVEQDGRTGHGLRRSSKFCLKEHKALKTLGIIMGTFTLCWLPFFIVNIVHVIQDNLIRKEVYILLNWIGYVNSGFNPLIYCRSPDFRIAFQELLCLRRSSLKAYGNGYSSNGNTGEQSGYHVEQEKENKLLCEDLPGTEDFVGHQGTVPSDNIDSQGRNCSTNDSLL

On to `CCC1CO1` (stereo not given), for which the Potency result in assay [1], in [2], in assay [3], in [6], in assay [7] and in [8] was “inactive” in each case. Also, the Potency result in assay [9], in [10], in [11], in assay [12], in [13] and in assay [14] was “inactive” throughout. Further, the Potency result in assay [15], in assay [16] and in [17] was “inactive” in each case. Further, the outcome in assay [4] and in [5] was inactive.
As for `O=C1CCCCCCCCCCC(=O)OCCO1`, the Potency result in assay [1], in assay [2], in assay [3], in [6], in assay [7] and in [8] was “inactive” each time. Also, the Potency entry in assay [9], in assay [10], in assay [11], in assay [12], in assay [18] and in assay [15] was “inactive” in each case. The Potency entry in [16] is “inactive”. The result in [4] and in [5] was inactive.
Take `O=C(CCC1CCN(Cc2ccccc2)CC1)c1ccc2c(c1)NCCCC2`: the Potency result in [1], in assay [2], in [3], in assay [6], in assay [7] and in assay [8] was “inactive” in each case. Further, the Potency entry in [9], in [10], in assay [11], in [18], in [13] and in [15] was “inactive” in each case. Besides, the Potency result in [16] was “inactive”. Moreover, the result in assay [4] and in assay [5] was inactive. Further, in assay [12], the Potency is 3.26 µM (active).
For the molecule `CC(=O)Nc1cc(S(=O)(=O)O)cc2cc(S(=O)(=O)O)c(N=Nc3ccccc3)c(O)c12`, in [1], the Potency is 27.3 µM (active). Besides, the Potency result in assay [2], in assay [3], in assay [6], in assay [7], in assay [8] and in assay [9] was “inactive” in each case. For the same molecule, the Potency entry in assay [10], in assay [11], in [12], in assay [18], in assay [13] and in [16] was “inactive” in each case. In addition, the outcome in [4] and in assay [5] was inactive.
Take `CCCCCCCC(C)=O`: the Potency entry in assay [1], in [2], in assay [3], in assay [6], in assay [7] and in assay [8] was “inactive” each time. Also, the Potency result in assay [9], in [10], in assay [11], in [12], in assay [13] and in assay [14] was “inactive” in each case. Besides, the Potency result in assay [16] and in assay [17] was “inactive” throughout. In addition, the result in assay [4] and in assay [5] was inactive.
With `CCC(C)N(C)C(=O)c1cc2ccccc2c(-c2ccccc2Cl)n1` (stereo not given), the Potency entry in assay [1], in [2], in [3], in assay [6], in assay [7] and in [8] was “inactive” throughout. Moreover, the Potency entry in [9], in assay [10], in assay [11], in assay [18], in assay [13] and in [15] was “inactive” in each case. The Potency result in assay [16] and in assay [17] was “inactive” in each case. Moreover, the result in [4] and in assay [5] was inactive.
For the molecule `CCCCC(CC)CN` (stereo not given), the Potency result in assay [1], in assay [2], in [3], in assay [6], in assay [7] and in assay [8] was “inactive” each time. For the same molecule, the Potency entry in assay [9], in assay [10], in [11], in assay [18], in [13] and in assay [14] was “inactive” in each case. In addition, the Potency entry in assay [15] and in [17] was “inactive” in each case. In addition, the outcome in [4] and in assay [5] was inactive.
Consider `CC(=O)c1c(C)cc(C(C)(C)C)cc1C`, for which the Potency entry in assay [1], in assay [2], in assay [3], in assay [6], in assay [7] and in assay [8] was “inactive” throughout. The Potency result in [9], in assay [10], in assay [11], in assay [12], in assay [18] and in assay [13] was “inactive” each time. In addition, the Potency entry in [14], in assay [19] and in assay [17] was “inactive” throughout. Also, the result in assay [4] and in [5] was inactive.
With `COc1ccc2[nH]c(S(=O)Cc3ncc(C)c(OC)c3C)nc2n1` (stereo not given), the Potency entry in assay [1], in assay [3], in [6], in assay [7], in [8] and in assay [9] was “inactive” each time. The Potency result in assay [10], in assay [11], in assay [18], in assay [14], in [15] and in assay [19] was “inactive” in each case. For the same molecule, the Potency result in [16] and in [17] was “inactive” each time. Moreover, the Potency in assay [2] is 21.1 µM (active). Further, the outcome in assay [4] and in [5] was inactive.
